Experimental data as given in PubChem BioAssay (EPA / NIEHS).
Where “and” joins values, the source holds several entries; their conditions need not be identical. Equal entries are not always repeated. Inconclusive results are not listed. Some compounds were tested as several samples or in several runs, with calls that do not always agree. Calls of active or inactive are those of the source. The calls were made as follows: active = hit-call score of the fitted dose curve at least 0.9, where 1 is the maximum; inconclusive = response in the unintended direction; inactive = score below 0.9.

Experiments:
[1] = Tanguay_ZF_120hpf_SWIM_legacy: (Legacy) Oregon State University Tanguay Lab 120 Hour Post-fertilization zebrafish Assay for Swim Bladder Malformation (AID 2283654);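 also: swim bladder malformation in each larva scored yes or no under brightfield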
Outline: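 Dechorionated wild-type Tropical 5D zebrafish embryos, one per well from 6 hpf, were statically exposed at 28C until 120 hpf in 0.64% DMSO. Swim bladder malformation scored as present/absent by brightfield microscopy; not scored in dead larvae.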

[2] = Tanguay_ZF_120hpf_NC_legacy: (Legacy) Oregon State University Tanguay Lab 120 Hour Post-fertilization zebrafish Assay for Notochord and Tail Malformation (AID 2283656)
Outline: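 Dechorionated Tropical 5D wild-type zebrafish embryos, one per well from 6 hpf, statically exposed to 120 hpf at 28C in 0.64% DMSO final. Notochord distortion scored present/absent by brightfield; dead embryos excluded.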

[3] = read-out: ABC Transporter (ABCB1), ABCB1 (gene 5243); experiment: CLD_ABCB1_6hr: CellzDirect (CLD) Gene Expression Assay for ABC Transporter (ABCB1) at 6 hours (AID 2283659);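 also: hits raise ABCB1 transcript above the DMSO vehicle baseline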
Outline: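 Primary human hepatocytes (two donor preparations) dosed daily for two days with chemicals at multiple concentrations, 0.2% DMSO vehicle; harvested 6 h post-dose. ABCB1 mRNA induction quantified by qNPA chemiluminescence; gain-of-signal fitted versus DMSO.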

[4] = read-out: Broad substrate specificity ATP-binding cassette transporter ABCG2 (Homo sapiens) (UniProt Q9UNQ0); experiment: CLD_ABCG2_6hr: CellzDirect (CLD) Gene Expression Assay for ABC Transporter (ABCG2) at 6 hours (AID 2283660)
Outline: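 Primary human hepatocytes dosed daily with chemicals at multiple concentrations (0.2% DMSO vehicle), harvested 6 h after dosing. ABCG2 mRNA induction read by quantitative nuclease protection assay (qNPA) chemiluminescence; gain of signal fitted against DMSO baseline.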

[5] = read-out: xenobiotic metabolism (CYP1A1), CYP1A1 (gene 1543); experiment: CLD_CYP1A1_6hr: CellzDirect (CLD) Gene Expression Assay for xenobiotic metabolism (CYP1A1) at 6 hours (AID 2283661);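 as to AC50: potency for transcript induction above DMSO vehicle baseline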
Outline: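 Primary human hepatocytes from two donors, compound versus 0.2% DMSO vehicle. CYP1A1 mRNA measured 6 h after dosing by quantitative nuclease protection assay with chemiluminescent read-out; induction fitted relative to DMSO, cytotoxicity flagged by microscopy.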

[6] = read-out: xenobiotic metabolism (CYP1A2), CYP1A2 (gene 1544); experiment: CLD_CYP1A2_6hr: CellzDirect (CLD) Gene Expression Assay for xenobiotic metabolism (CYP1A2) at 6 hours (AID 2283663);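 as to AC50: potency is for induction meaning a rise in mRNA above DMSO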
Outline: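 Primary human hepatocytes from two donor preparations, dosed daily with multiple concentrations in 0.2% DMSO and harvested at 6 h. CYP1A2 mRNA induction measured by chemiluminescent qNPA, gain of signal fitted against DMSO; cytotoxicity flagged morphologically.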

[7] = read-out: sulfotransferase (SULT2A), SULT2A1 (gene 6822); experiment: CLD_SULT2A_6hr: CellzDirect (CLD) Gene Expression Assay for sulfotransferase (SULT2A) at 6 hours (AID 2283669);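 also: hits raise transcript level above the DMSO vehicle baseline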
Outline: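 Primary human hepatocytes from two donor preparations were dosed daily with chemicals or 0.2% DMSO and harvested at 6 h. Transcript induction read by qNPA chemiluminescence, fitted for gain of signal relative to DMSO; morphology-based cytotoxicity annotated.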

[8] = read-out: glucuronosyltransferase (UGT1A1), UGT1A1 (gene 54658); experiment: CLD_UGT1A1_6hr: CellzDirect (CLD) Gene Expression Assay for glucuronosyltransferase (UGT1A1) at 6 hours (AID 2283672)
Outline: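 Primary human hepatocytes from two donor preparations, dosed with fresh solutions in 0.2% DMSO, harvested at 6 h. UGT1A1 mRNA measured by qNPA chemiluminescence; induction fitted upward versus DMSO.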

[9] = read-out: xenobiotic metabolism (CYP1A1), CYP1A1 (gene 1543); experiment: CLD_CYP1A1_24hr: CellzDirect (CLD) Gene Expression Assay for xenobiotic metabolism (CYP1A1) at 24 hours (AID 2283673);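 also: CYP1A1 mRNA level by quantitative nuclease protection with chemiluminescence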
Outline: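 Primary human hepatocytes dosed daily with fresh solutions in 0.2% DMSO vehicle. mRNA measured at 24 h by quantitative nuclease protection assay with chemiluminescence; gain-of-signal fit versus DMSO, with morphology-based cytotoxicity flags.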

[10] = read-out: organic anion transporter (SLCO1B1), SLCO1B1 (gene 10599); experiment: CLD_SLCO1B1_6hr: CellzDirect (CLD) Gene Expression Assay for organic anion transporter (SLCO1B1) at 6 hours (AID 2283668);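 also: active means mRNA induction above DMSO baseline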
Outline: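 Primary human hepatocytes dosed daily with test chemicals (multiple concentrations) in 0.2% DMSO vehicle; harvested at 6 h. SLCO1B1 mRNA quantified by qNPA chemiluminescence, fitted as gain-of-signal versus DMSO; cytotoxicity from phase-contrast morphology flagged alongside.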

[11] = read-out: ABC Transporter (ABCB11), ABCB11 (gene 8647); experiment: CLD_ABCB11_6hr: CellzDirect (CLD) Gene Expression Assay for ABC Transporter (ABCB11) at 6 hours (AID 2283675);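 also: hits raise ABCB11 mRNA level so AC50 marks induction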
Outline: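 Human primary hepatocytes (two donor preparations) given fresh chemical daily at multiple concentrations, vehicle 0.2% DMSO. ABCB11 mRNA induction measured 6 h after dosing by qNPA chemiluminescence versus DMSO; cytotoxicity annotated from morphology.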

[12] = CLD_ACTIN_6hr: CellzDirect (CLD) Gene Expression Assay for Baseline Control (Actin) at 6 hours (AID 2283676);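 also: active means increased actin mRNA relative to DMSO vehicle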
Outline: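 Primary human hepatocytes dosed with fresh chemical solutions (vehicle 0.2% DMSO), harvested at 6 h. Actin mRNA quantified by quantitative nuclease protection assay with chemiluminescent read-out, as background control relative to DMSO.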

[13] = Tanguay_ZF_120hpf_TRUN_legacy: (Legacy) Oregon State University Tanguay Lab 120 Hour Post-fertilization zebrafish Assay for Truncated Body (AID 2283655)
Outline: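 Whole-embryo zebrafish screen: dechorionated 5D embryos, static exposure 6–120 hpf, 28C, sealed foil-covered plates, 0.64% DMSO. Binary truncation call; gain of signal versus DMSO baseline.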

[14] = tested on: Thyroperoxidase (TPO), gene 54314; experiment: CCTE_Simmons_AUR_rTPO: CCTE's Amplex UltraRed Assay for Thyroperoxidase (TPO) Inhibition, Simmons Lab (AID 2283662);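 as to AC50: potency for loss of signal meaning inhibition of peroxidase activity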
Outline: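 Rat thyroid microsomes (5 ug protein) with 25 uM Amplex UltraRed and 300 uM H2O2 in 200 mM phosphate buffer, 30 min at 37C in dark; fluorescence 544/590 nm. Eight concentrations, 5 nM–87.5 uM final, 0.5% DMSO, triplicate biological replicates.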

[15] = CCTE_Simmons_CellTiterGLO_HEK293T: Viability Assessment in CCTE's Assays for Thyroperoxidase (TPO) Inhibition, Simmons Lab (AID 2283665);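 also: cells exposed to compound for 24 h before readout; actives reduce ATP signal below DMSO vehicle meaning cytotoxicity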
Outline: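 HEK293T, 10 000 cells/well, DMEM + 1% FBS; 8-pt titration 5 nM–87.5 uM [final], 0.5% DMSO; 24 hr, 37C, 5% CO2; CellTiter-Glo luminescence; n=3 biological replicates.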

[16] = Tanguay_ZF_120hpf_TR_legacy: (Legacy) Oregon State University Tanguay Lab 120 Hour Post-fertilization zebrafish Assay for Touch Response (AID 2283667)
Outline: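 Tropical 5D wild-type zebrafish embryos statically exposed to 120 hpf at 28°C, sealed and dark-covered, 0.64% DMSO final; touch response scored as present/absent by brightfield microscopy at 120 hpf. Trimethyltin chloride 5 uM positive control; dead embryos not scored.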

Measured: AC50

Chain of Broad substrate specificity ATP-binding cassette transporter ABCG2 (Homo sapiens) (Q9UNQ0 whole entry, looked up): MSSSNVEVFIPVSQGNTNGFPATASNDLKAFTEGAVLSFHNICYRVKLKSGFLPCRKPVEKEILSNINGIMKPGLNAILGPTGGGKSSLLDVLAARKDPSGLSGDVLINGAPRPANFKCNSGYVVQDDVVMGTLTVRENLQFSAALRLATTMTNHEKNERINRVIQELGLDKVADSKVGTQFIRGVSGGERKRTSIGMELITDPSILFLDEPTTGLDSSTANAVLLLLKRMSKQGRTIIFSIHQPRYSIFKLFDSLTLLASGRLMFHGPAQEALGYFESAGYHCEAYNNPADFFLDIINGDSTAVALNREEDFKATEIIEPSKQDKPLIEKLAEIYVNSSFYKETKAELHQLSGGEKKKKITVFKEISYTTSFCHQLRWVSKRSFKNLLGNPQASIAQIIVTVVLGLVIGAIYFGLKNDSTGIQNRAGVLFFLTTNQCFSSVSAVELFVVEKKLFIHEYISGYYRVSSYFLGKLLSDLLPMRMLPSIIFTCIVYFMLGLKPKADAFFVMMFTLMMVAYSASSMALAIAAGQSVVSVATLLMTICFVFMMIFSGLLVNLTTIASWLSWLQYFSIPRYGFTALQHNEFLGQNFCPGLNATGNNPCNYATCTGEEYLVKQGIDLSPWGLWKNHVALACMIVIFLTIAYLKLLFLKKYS

N#CC(CCc1ccc(Cl)cc1)(Cn1cncn1)c1ccccc1 (stereo not given)
active: [5] 1.89 µM | [6] 1.89 µM | [9] 2.64 µM
inactive: [1] | [2] | [3] | [4] | [7] | [8]

COc1nc(C)nc(NC(=O)NS(=O)(=O)c2ccccc2CCC(F)(F)F)n1
inactive: [3] | [4] | [5] | [6] | [10] | [7] | [8] | [9] | [11] | [12]
active: [5] 1.9 µM and 287 nM | [6] 2.44 µM | [9] 20 µM

CC1=C(C(=O)Nc2ccccc2)SCCO1
active: [5] 11.1 µM | [14] 5.33 µM | [6] 7.64 µM | [9] 20 µM
inactive: [13] | [2] | [7] | [8]

CC1COC(Cn2cncn2)(c2ccc(Oc3ccc(Cl)cc3)cc2Cl)O1 (stereo not given)
active: [15] 27.9 µM | [7] 20 µM | [9] 1.94 µM
inactive: [1] | [2] | [3] | [4] | [5] | [14] | [6] | [16] | [10] | [8] | [12]

C#CCOS(=O)OC1CCCCC1Oc1ccc(C(C)(C)C)cc1 (stereo not given)
active: [5] 3.67 µM | [6] 1.9 µM | [9] 20 µM
inactive: [1] | [2] | [4] | [7] | [8] | [11] | [12]

CC(C)(C)c1ccc(CSc2cnn(C(C)(C)C)c(=O)c2Cl)cc1
inactive: [1] | [13] | [2] | [4] | [16] | [10] | [7] | [11] | [12]
active: [9] 20 µM

CCCCC(CC)COC(=O)c1ccccc1C(=O)OCC(CC)CCCC (stereo not given)
inactive: [1] | [13] | [2] | [5] | [6] | [16] | [10] | [7] | [8] | [9] | [11]

CC(Oc1ccc(Cl)cc1Cl)C(=O)O (stereo not given)
inactive: [1] | [2] | [5] | [8] | [9] | [11] | [12]

O=C(O)c1nc(Cl)ccc1Cl
inactive: [1] | [13] | [2] | [5] | [14] | [6] | [16] | [10] | [8] | [11] | [12]
active: [5] 4.04 µM | [6] 6.11 µM | [9] 7.87 µM

CCON=C(CC)C1=C(O)CC(c2c(C)cc(C)cc2C)CC1=O (stereo not given)
inactive: [1] | [13] | [2] | [4] | [5] | [10] | [8] | [9] | [11] | [12]

CNC(=O)ON=CC(C)(C)SC
inactive: [1] | [2] | [6] | [8] | [12]
active: [13] 1.07 µM | [5] 0.000972 µM

COC(=O)N(OC)c1ccccc1COc1ccn(-c2ccc(Cl)cc2)n1
inactive: [1] | [13] | [2] | [4] | [10] | [7] | [11]
active: [9] 1.9 µM

O=C(O)COc1nc(Cl)c(Cl)cc1Cl
inactive: [1] | [13] | [3] | [4] | [6] | [7] | [8] | [9]

O=C(Nc1ccccc1)Nc1ccnc(Cl)c1
active: [5] 12.3 µM | [14] 27.6 µM | [6] 8.16 µM | [15] 53.8 µM | [9] 10.4 µM
inactive: [1] | [2] | [4] | [8] | [12]

COP(N)(=O)SC (stereo not given)
active: [14] 30.6 µM
inactive: [1] | [13] | [4] | [5] | [6] | [10] | [7] | [9] | [11] | [12]
